In PubChem BioAssay (NCATS):
“And” between values parts separate entries of the source, which are not always exact repeats. Equal values may be shown once. Results filed as inconclusive are left out. Values without a mark were called inactive. Calls come from the whole dose curve; as a rule, active = well fitted cell-killing curve with a large enough effect in the repeat runs; inconclusive = weak or mixed curves; inactive = flat fitted curve, though single readings scatter.

assay: qHTS assay for small molecule agonists of the antioxidant response element (ARE) signaling pathway measured by Nrf2-dependant transcriptional activity - cell viability counter screen (AID 720653); conditions: ARE-bla HepG2 viability, CellTiter-Glo ATP luminescence, 16 h; hits give low values
Outline: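 Cytotoxicity counter screen: intracellular ATP quantified by CellTiter-Glo luminescence in the same ARE-bla HepG2 plates, after 16 h compound exposure and a 2 h beta-lactamase substrate step.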
% is set by controls: 0 for no effect and ±100 for the full control effect.

Structure (SMILES)	max response
CCCCCCCCCCCCCCCC(=O)O	-12.5%
C#C[C@]1(O)CC[C@H]2[C@@H]3CCC4=Cc5oncc5C[C@]4(C)[C@H]3CC[C@@]21C	1.42%
C=C[C@H]1CN2CC[C@H]1C[C@@H]2[C@@H](O)c1ccnc2ccc(OC)cc12	21.8%
CC1(C)OC[C@@H]2O[C@@]3(C(=O)O)OC(C)(C)O[C@H]3[C@@H]2O1	-0.898%
CCCCCCCCOc1ccc(C(=O)c2ccccc2)c(O)c1	-12.5%
NC(=O)c1ccccc1O	-0.33%
COc1ccc(C(=O)c2ccccc2)c(O)c1	6% and -1.76%
COc1ccc(C(Cl)=C(c2ccc(OC)cc2)c2ccc(OC)cc2)cc1	-11.1%
CCCCC(CC)COC(=O)c1ccc(N(C)C)cc1 (stereo not drawn)	0.308% and -6.35%
CCOc1ccccc1C(N)=O	5.3%
CCCCOC(=O)CC(CC(=O)OCCCC)(OC(C)=O)C(=O)OCCCC	-1.72%
NCCNc1cccc2ccccc12	-8.07% and -42.5%
OC[C@H]1O[C@@H]2O[C@H]3[C@H](O)[C@@H](O)[C@@H](O[C@H]4[C@H](O)[C@@H](O)[C@@H](O[C@H]5[C@H](O)[C@@H](O)[C@@H](O[C@H]6[C@H](O)[C@@H](O)[C@@H](O[C@H]7[C@H](O)[C@@H](O)[C@@H](O[C@H]8[C@H](O)[C@@H](O)[C@@H](O[C@H]1[C@H](O)[C@H]2O)O[C@@H]8CO)O[C@@H]7CO)O[C@@H]6CO)O[C@@H]5CO)O[C@@H]4CO)O[C@@H]3CO	-6.08%
